High-throughput results as filed in PubChem BioAssay.
IL1B secr inh – qHTS for Inhibitors of Inflammasome Signaling: IL-1-beta AlphaLISA Primary Screen; THP-1 LPS/ATP IL-1B secretion, AlphaLISA, 16 h; stronger effect = lower value; activity change, % at 57.5 µM; 360,000 tested, 4.7% active; AID 743279, 2014; in the data active = activity change below about -50%; inconclusive = mostly about -30% to -49%
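THP-1 cells pretreated 1 hr with compounds (up to 57.5 uM final), then stimulated with LPS (250 ng/mL final) plus ATP (1.25 mM final); secreted IL-1B measured by AlphaLISA after 16 hr, decreased signal indicating inhibition.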
uPA surface inh – qHTS for Inhibitors of Cell Surface uPA Generation; AID 540303, 2011; 330,000 tested, 0.31% active; Potency, µM (series often up to 38.3 µM), for inactives: top-dose activity change, negative = inhibition, usual class: inhibitors; cell surface uPA generation assay, qHTS; active = well fitted inhibition curve with a large enough effect; inconclusive = small, poorly fitted or top-dose-only effect; inactive = no such curve, though single readings can be large or run the other way; tested in mouse RAW 264.7 cells; note: potency is the fitted concentration of half-maximal effect; nearly all actives have a fitted effect of over 55% in size
TDP1 cell CPT – qHTS for Inhibitors of human tyrosyl-DNA phosphodiesterase 1 (TDP1): qHTS in cells in presence of CPT. chicken DT40 Tdp1-/-;hTDP1 cells + 20 nM CPT, ATP luminescence, 48 h. 420,000 tested, 12% active. AID 686979, 2013. Potency, µM (series often up to 46.2 µM), for inactives: at the highest dose activity change, negative = growth inhibition, actives largely listed as inhibitors; note: potency is the fitted concentration of half-maximal effect; nearly all actives have a fitted effect of over 55% in size
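Cell growth measured by CellTiter-Glo luminescence after a minimum 48 h, 37 C compound exposure with 20 nM CPT in Tdp1-knockout DT40 cells stably expressing hTDP1, seeded 400/well; qHTS titration format.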
TDP1 cell noCPT – qHTS for Inhibitors of human tyrosyl-DNA phosphodiesterase 1 (TDP1): qHTS in cells in absence of CPT | AID 686978, 2013 | 420,000 tested, 15% active | DT40 Tdp1-/- hTDP1 cells, no CPT, ATP luminescence, 48 h | Potency, µM (doses to about 46.2 µM), for inactives: top-dose activity change, negative = growth inhibition, most hits filed as inhibitors; note: potency is the fitted concentration of half-maximal effect; nearly all actives have a fitted effect of over 55% in size
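Growth kinetics read by CellTiter-Glo luminescence after ≥48 hr at 37 °C. Cells: DT40 Tdp1-/- stably carrying human TDP1, 400 per well, compound exposure in the absence of CPT (DMSO vehicle).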
HT1080 IDH1KD tx – qHTS for induction of synthetic lethality in tumor cells producing 2HG: qHTS for the HT-1080-IDH1KD cell line | Potency, µM (top dose mostly 46.1 µM), for inactives: top-dose activity, negative = toxicity, usual class: cytotoxic | HT-1080 IDH1 knockdown viability, ATP luminescence, 48 h | AID 686971, 2013 | 360,000 tested, 2% active;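 note: potency is the fitted concentration of half-maximal effect; 0% = DMSO wells and -100% = cell-free medium wells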
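After a 2 h attachment period, IDH1KD HT-1080 cells took pin-transferred compound for 48 h at 37 °C; ATP-based luminescence after 10 min room-temperature reagent incubation reported viability.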
HT1080NT lethal – qHTS for induction of synthetic lethality in tumor cells producing 2HG: qHTS for the HT-1080-NT fibrosarcoma cell line. HT-1080-NT fibrosarcoma viability, CellTiter-Glo ATP luminescence, 48 h. Potency, µM (doses to about 46.1 µM), for the others: top-dose activity, negative = less viability, actives largely listed as cytotoxic. 360,000 tested, 1.6% active. AID 686970, 2013;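 note: NT is the 2HG producing partner of a matched IDH1 knockdown line; potency is the fitted concentration of half-maximal effect; 0% = DMSO-treated cells and -100% = media-only wells without cells; nearly all actives have a fitted effect of over 55% in size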
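A 48-hour cytotoxicity screen used HT-1080-NT cells plated 2 hours before compound delivery. ATP-based CellTiter-Glo luminescence measured viability, normalized to DMSO and no-cell controls.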
Starred values were filed as active, the others as inactive; [ ] = another dose, or the depositor's remark. A selection: hits, their analogues and other compounds. The true share with any hit is near 19%. Unless noted, calls come from the whole dose curve; as a rule, active = well fitted curve in the direction sought with a large enough effect; inconclusive = small, poorly fitted or top-dose-only effect, or another doubt; inactive = no such curve, though single readings can be large; an effect the other way counts as inactive or inconclusive. Unless noted, % is set by controls: 0 for no effect and ±100 for the full control effect.

O=C(CCN1C(=O)/C(=C\c2ccccc2)SC1=S)NCCCN1CCOCC1 was read as IL1B secr inh -27.0, uPA surface inh -28.0%, TDP1 cell CPT inconclusive, TDP1 cell noCPT inconclusive, HT1080 IDH1KD tx 1.4% and HT1080NT lethal -0.1%.
Cn1c(N)c(C(=O)COC(=O)c2ccccc2C(=O)c2ccc(Cl)c([N+](=O)[O-])c2)c(=O)n(C)c1=O was read as IL1B secr inh -98.9*, uPA surface inh -11.6%, TDP1 cell CPT inconclusive, TDP1 cell noCPT 18.4µM*, HT1080 IDH1KD tx inconclusive and HT1080NT lethal inconclusive.
Screening Cc1ccc(C)[n+](CC(=O)c2ccc(-c3ccccc3)cc2)c1 returned IL1B secr inh -13.0, uPA surface inh -6.7%, TDP1 cell CPT 2.59µM*, TDP1 cell noCPT 1.84µM*, HT1080 IDH1KD tx -3.8% and HT1080NT lethal -7.6%.
For COc1ccccc1N1CCN(C(=O)c2c(-c3ccccc3Cl)noc2C)CC1 the results were IL1B secr inh -13.7, uPA surface inh -12.0%, TDP1 cell CPT inconclusive, TDP1 cell noCPT 20.6µM*, HT1080 IDH1KD tx inconclusive and HT1080NT lethal inconclusive.
For COc1ccc(-n2nc3c(N4CCC(C(=O)NCCc5ccccc5C)CC4)nnc(C)c3c2C)cc1 the results were IL1B secr inh -82.8*, uPA surface inh -3.7%, TDP1 cell CPT inconclusive, TDP1 cell noCPT 16.4µM*, HT1080 IDH1KD tx -10.8% and HT1080NT lethal -1.2%.
`COc1ccc2c(c1)CSC(c1ccccc1)C2=O` (configuration not stated) gave IL1B secr inh inconclusive, TDP1 cell CPT inconclusive, TDP1 cell noCPT inconclusive, HT1080 IDH1KD tx 3.2% and HT1080NT lethal inconclusive.
For CNC(=O)c1cc(C(=O)c2ccc(F)cc2C(F)(F)F)c[nH]1 the results were IL1B secr inh 55.8, uPA surface inh -27.6%, TDP1 cell CPT inconclusive, TDP1 cell noCPT inconclusive, HT1080 IDH1KD tx -9.7% and HT1080NT lethal -0.9%.
For COc1ccccc1C(=O)N1CCN(c2cccc(C(F)(F)F)c2)CC1 the results were IL1B secr inh -2.0, uPA surface inh -5.7%, TDP1 cell CPT 10.3µM*, TDP1 cell noCPT 11.6µM*, HT1080 IDH1KD tx 9.2µM* and HT1080NT lethal 14.6µM*.
For CCOc1ccc(-c2noc(-c3csc([C@@H]4O[C@H](CO)[C@H](O)[C@H](O)[C@H]4O)n3)n2)cc1 the results were IL1B secr inh 11.1, TDP1 cell CPT 5.7%, TDP1 cell noCPT 2.5%, HT1080 IDH1KD tx 22.8% and HT1080NT lethal 15.2%.
Screening CC(=O)c1ccccc1C(=O)N1CCCC(C(=O)c2ccc(C(F)(F)F)cc2)C1 (configuration not stated) returned IL1B secr inh 15.9, uPA surface inh -20.9%, TDP1 cell CPT 23.1µM*, TDP1 cell noCPT 23.1µM*, HT1080 IDH1KD tx -6.7% and HT1080NT lethal 1.6%.
Screening Cc1cnc(C)c(-c2ccc(F)c3c2OC(CNC(=O)Cc2c(F)cccc2F)C3)n1 (configuration not stated) returned TDP1 cell CPT 8.9% and TDP1 cell noCPT -10.6%.
Screening CC(C)(C)SCCNC(=O)/C=C/c1cccc([N+](=O)[O-])c1 returned IL1B secr inh -13.8, uPA surface inh 0.5%, TDP1 cell CPT -3.0%, TDP1 cell noCPT inconclusive, HT1080 IDH1KD tx 12.4% and HT1080NT lethal 11.4%.
Screening CC(Sc1nc2ccccc2c(=O)n1CC1CCCO1)C(=O)N(C)Cc1ccccc1 (configuration not stated) returned IL1B secr inh -2.1, uPA surface inh -5.4%, TDP1 cell CPT inconclusive, TDP1 cell noCPT inconclusive, HT1080 IDH1KD tx -1.3% and HT1080NT lethal 9.6%.
`Cn1ccnc1C(=O)C1CCCN(Cc2cn[nH]c2-c2ccc(-c3ccccc3)cc2)C1` (configuration not stated) gave IL1B secr inh inconclusive, uPA surface inh 3.9%, TDP1 cell CPT inconclusive, TDP1 cell noCPT inconclusive, HT1080 IDH1KD tx inconclusive and HT1080NT lethal inconclusive.
For O=c1c(=O)n(-c2ccccc2)ccn1Cc1c(F)cccc1Cl the results were TDP1 cell CPT 3.8% and TDP1 cell noCPT -15.7%.
O=C1NN(CCO)C(=S)Nc2ccccc21 was read as IL1B secr inh -4.7, TDP1 cell CPT 0.4%, TDP1 cell noCPT -8.1%, HT1080 IDH1KD tx -2.9% and HT1080NT lethal -4.5%.
For COc1cccc(NC(=O)C2CCN(S(=O)(=O)c3c(C)noc3C)CC2)c1 the results were TDP1 cell CPT 12.9% and TDP1 cell noCPT -14.4%.
Screening Cc1cc(C)n2c(NC3CCCCC3)c(CC(C)C)nc2n1 returned IL1B secr inh 0.4, TDP1 cell CPT inconclusive, TDP1 cell noCPT 18.4µM*, HT1080 IDH1KD tx 7.3% and HT1080NT lethal 20.5%.
Screening Cc1ccc(C(=O)/C=C/c2ccc(-c3ccccc3[N+](=O)[O-])o2)cc1 returned IL1B secr inh -95.5*, uPA surface inh -19.5%, TDP1 cell CPT inconclusive, TDP1 cell noCPT 18.4µM*, HT1080 IDH1KD tx -0.8%[9.24 µM] and HT1080NT lethal inconclusive.
For Cc1cc(N2CCCCC2)nc2ccc(NC(=O)c3ccc(Br)o3)cc12 the results were IL1B secr inh -66.0*, uPA surface inh -7.5%, TDP1 cell CPT inconclusive, TDP1 cell noCPT inconclusive, HT1080 IDH1KD tx inconclusive and HT1080NT lethal inconclusive.
For CCOC(=O)C1=C(C)NC(=S)NC1/C=C/c1ccccc1 (configuration not stated) the results were IL1B secr inh -6.5, uPA surface inh 2.2%, TDP1 cell CPT -16.9%, TDP1 cell noCPT -19.4%, HT1080 IDH1KD tx -10.7% and HT1080NT lethal -1.6%.
O=C1CC(c2cccc([N+](=O)[O-])c2)c2ccc3ccccc3c2N1 (configuration not stated) was read as IL1B secr inh -4.3, uPA surface inh -25.8%, TDP1 cell CPT 25.9µM*, TDP1 cell noCPT inconclusive, HT1080 IDH1KD tx inconclusive and HT1080NT lethal inconclusive.
`CCc1ccc(-c2cc(C)no2)cc1S(=O)(=O)NCc1ccco1` gave IL1B secr inh 19.1, uPA surface inh -14.3%, TDP1 cell CPT 20.6µM*, TDP1 cell noCPT inconclusive, HT1080 IDH1KD tx inconclusive and HT1080NT lethal -17.3%.
Screening O=C(/C(=C/O)N=Nc1ccc(Cl)cc1)c1ccncc1 returned IL1B secr inh -6.9, uPA surface inh -4.3%, TDP1 cell CPT 14.6µM*, TDP1 cell noCPT 25.9µM*, HT1080 IDH1KD tx 20.6µM* and HT1080NT lethal inconclusive.
O=C(NNc1ccccc1)c1sc2ccccc2c1Cl was read as TDP1 cell CPT inconclusive, TDP1 cell noCPT inconclusive, HT1080 IDH1KD tx inconclusive and HT1080NT lethal -15.4%.
